IMPase Li cell = IMPase inhibition in cells with lithium potentiation; Potency, µM (doses to about 59.4 µM), for the others: at the highest dose activity, negative = IMPase inhibition, most hits filed as inhibitors; CHO-M1 cells, IP1 TR-FRET (IP-One), carbachol + lithium; 210,000 compounds, 0.35% hits;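 note: IP1 builds up when IMPase is blocked and the TR-FRET signal falls; potency is the fitted concentration of half-maximal effect; plate controls were basal vehicle for no effect and high inhibitor control for full effect; nearly all actives have a fitted effect of over 50% in size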
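Test compounds were applied to CHO-M1 cells previously cultured for 16–30 h at 2000 per well. A small lithium amount accompanied them; after 30 min at 37C, IP1 was quantified by TR-FRET.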
ALDH1A1 inh = inhibitors of human aldehyde dehydrogenase 1A1. Purified ALDH1A1, NADH fluorescence, propionaldehyde substrate. Potency, µM (titrated, usually from 75.3 µM), inactives show top-dose activity, negative = inhibition, usual class: inhibitors. 220,000 compounds, 7.3% hits. AID 1030; active = well fitted inhibition curve with a large enough effect, not every such curve was filed as active; inconclusive = small, poorly fitted or top-dose-only effect, or another doubt; inactive = no such curve, though single readings can be large or run the other way;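 note: potency is the fitted concentration of half-maximal effect; plate controls were no enzyme wells and a reference inhibitor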
Target sequence (P00352 whole entry, looked up): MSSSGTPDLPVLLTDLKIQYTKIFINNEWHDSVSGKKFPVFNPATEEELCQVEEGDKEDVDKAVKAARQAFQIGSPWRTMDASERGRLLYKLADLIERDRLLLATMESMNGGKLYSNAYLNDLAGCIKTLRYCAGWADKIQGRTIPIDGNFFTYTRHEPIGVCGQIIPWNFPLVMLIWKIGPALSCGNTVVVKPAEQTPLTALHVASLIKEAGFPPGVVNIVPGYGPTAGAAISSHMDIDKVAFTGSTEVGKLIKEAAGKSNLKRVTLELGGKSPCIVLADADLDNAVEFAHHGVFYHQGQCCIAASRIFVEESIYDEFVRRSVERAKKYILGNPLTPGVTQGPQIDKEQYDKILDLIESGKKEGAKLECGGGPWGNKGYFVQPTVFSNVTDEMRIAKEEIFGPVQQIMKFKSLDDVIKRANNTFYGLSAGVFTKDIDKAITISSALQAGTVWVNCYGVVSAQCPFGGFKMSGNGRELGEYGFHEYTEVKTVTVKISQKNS
IMPase inh = cell-permeable inhibitors of inositol monophosphatase (IMPase) | AID 901 | 120,000 tested, under 10 active | CHO-M1 cells, IP1 accumulation, HTRF TR-FRET ratio | inhibition (IP1 accumulation), % at 46.1 µM; active = well fitted curve in the direction sought with a large enough effect in the signal ratio, not every such curve was filed as active; inconclusive = small, poorly fitted or top-dose-only effect, or a change in a side signal; inactive = no such curve, though single readings can be large or run the other way; the % refers to the signal ratio;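 note: cells stimulated with carbachol in lithium chloride buffer; plate controls were DMSO basal wells for no effect and reference inhibitor wells for full effect; higher means more IMPase inhibition seen as more IP1 and lower FRET ratio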
Target sequence (P97697 whole entry, looked up): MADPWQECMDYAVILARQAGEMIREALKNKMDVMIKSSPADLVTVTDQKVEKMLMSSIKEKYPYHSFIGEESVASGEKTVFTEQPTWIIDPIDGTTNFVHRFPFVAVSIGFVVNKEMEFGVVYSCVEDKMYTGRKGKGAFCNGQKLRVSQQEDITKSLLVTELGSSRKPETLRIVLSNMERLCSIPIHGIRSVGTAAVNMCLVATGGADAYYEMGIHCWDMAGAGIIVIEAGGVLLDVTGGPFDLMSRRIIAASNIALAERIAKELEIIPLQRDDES
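Cellular IMPase inhibition is scored as a rise in cytosolic IP1, detected by competitive TR-FRET between d2-labelled IP1 and a europium anti-IP1 antibody. M1-expressing CHO cells were stimulated with carbachol for 30 min at 37C, with lithium (50 mM LiCl) present in the buffer.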
NPSR antagonist = blocks cAMP signaling of the human neuropeptide S receptor | Potency, µM (series often up to 38.3 µM), for the others: at the top dose activity change, negative = inhibition, usual class: inhibitors | 220,000 compounds, 1% hits | AID 1461 | CHO-NPSR cells, cAMP TR-FRET, antagonist mode | Q6W5P4; note: potency is the fitted concentration of half-maximal effect; nearly all actives have a fitted effect of over 50% in size
HPGD block = HPGD (human) dehydrogenase inhibition. AID 894. 150,000 compounds, 4.3% hits. Potency, µM, inactives show at the top dose activity change, negative = inhibition, hits mostly inhibitors. P15428. purified HPGD, NADH fluorescence kinetic, PGE2 substrate; active = well fitted inhibition curve with a large enough effect, not every such curve was filed as active; inconclusive = small, poorly fitted or top-dose-only effect, or another doubt; inactive = no such curve, though single readings can be large or run the other way; note: potency is the fitted concentration of half-maximal effect
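20 nM HPGD preincubated 15 min at room temperature with compound in 50 mM Tris-HCl pH 8, 0.01% Tween 20. Started with 1 mM NAD+ and 30 uM prostaglandin E2; NADH fluorescence (360/450 nm) read 5 times over 30-s intervals, last minus first.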
PNC assembly inh = perinucleolar compartment assembly inhibition. PC3M PTB-GFP, PNC prevalence imaging, 16 h; active compounds read low. activity change (PNC), negative = inhibition, % at 10 µM. 140,000 compounds, 3.1% hits;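 active = readout at or below -70, meaning at least 70% loss of cells showing the perinucleolar compartment, a nuclear body marking cancer cells; inconclusive = readout between -30 and a set limit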;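 note: plate controls were DMSO wells for no effect and camptothecin positive control wells for full effect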
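Read-out is percentage of cells bearing a perinucleolar compartment, from automated 20x imaging of fixed, Hoechst-stained PC3M PTB-GFP cells. Cells were seeded 4 h, then exposed 16 h to compound (23 nl of library stock) in duplicate plates.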
* marks the source's active call; other numbers are inactive results; ? = inconclusive; / = not tested or not shown; ! = not confirmed by another sample; [ ] = another dose, or the depositor's remark. An excerpt weighted towards active compounds, which were near 11% of everything screened. Unless noted, calls come from the whole dose curve; as a rule, active = well fitted curve in the direction sought with a large enough effect; inconclusive = small, poorly fitted or top-dose-only effect, or another doubt; inactive = no such curve, though single readings can be large; an effect the other way counts as inactive or inconclusive. Unless noted, % is set by controls: 0 for no effect and ±100 for the full control effect.

SMILES	IMPase Li cell	ALDH1A1 inh	IMPase inh	NPSR antagonist	HPGD block	PNC assembly inh
CCCNc1nc(C)nc2c1cnn2CCc1ccccc1	-5%[38.3 µM]	18µM*	2	-7%[46.1 µM]	-8%	19
Cc1onc(-c2ccccc2)c1CNS(=O)(=O)c1ccccc1[N+](=O)[O-]	/	13µM*	/	-8%	/	/
O=C(CC1C(=O)NCCN1Cc1ccoc1)NCCCn1ncc2ccccc21 (centres undefined)	8%	?	/	16%	/	/
O=c1ccc(NS(=O)(=O)c2ccccc2Cl)cn1Cc1ccc(Cl)c(Cl)c1	-2%	?	/	-18%	/	/
CCOc1cc(CO)cc(Br)c1OCC(N)=O	1%	4%	/	19%	/	/
CC(C)COC(=O)NCCOC(=O)Nc1cccc(Cl)c1	29%[38.3 µM]	4%	9	-10%[46.1 µM]	-10%	?
COc1ccc(S(=O)(=O)NNC(=O)c2cccs2)cc1	15%	?	/	-7%	/	/
O=C1c2ccccc2C(=O)c2c1cccc2-n1nnc2ccccc21	/	/	/	-10%	/	/
CN(C(=O)c1ccc(S(=O)(=O)NC2CCCC2)cc1)C1CCCCC1	?	?	0	2%[46.1 µM]	-9%	?
c1ccc(OCc2nnc3sc(C4COc5ccccc5O4)nn23)cc1 (centres undefined)	-2%[38.3 µM]	10µM*	10	-9%[46.1 µM]	7.1µM*	3
Cc1ccc(NCc2ccccc2O)cc1C	-7%	-10%	/	-4%	/	/
S=C1N[C@H](c2ccccc2)N[C@H](c2ccccc2)S1	0%	3.2µM*	/	/	?	/
COCCn1c(=S)[nH]c2cc(OC)c(OC)cc2c1=O	-1%[38.3 µM]	32µM*	-10	-11%[46.1 µM]	-9%	?
CCC(C)NC(=O)CCS(=O)(=O)c1ccc(Br)s1 (centres undefined)	6%[38.3 µM]	-11%	-2	-1%[46.1 µM]	-19%	?
COc1cc(/C(C)=N/NC(=O)CSc2nncn2C)ccc1OCc1ccccc1Cl	33%	5µM*	/	-2%	-22%	-8
Cc1ccc(-c2csc(=S)[nH]2)cc1	7%	14µM*	/	-7%	/	/
COc1cc(N=C(N)N=C(N)N)c2ncccc2c1	-4%	9%[13.5 µM]	/	/	-9%	/
Cc1cc(/C=C2/SC(=S)N(c3ccc([N+](=O)[O-])cc3)C2=O)c(C)n1-c1cccnc1	2%	1.3µM*	/	-22%	?	39
NS(=O)(=O)c1cccc(NC(=S)NC(=O)C23CC4CC(CC(C4)C2)C3)c1	19%	28µM*	/	-34%	-24%	-19
O=C(C1CCN(S(=O)(=O)c2ccc(Br)s2)CC1)N1CCN(c2ccc(F)cc2)CC1	/	/	-2	/	/	/
CN(C)S(=O)(=O)Oc1cccc(C(=O)Nc2ccccc2Cl)c1	10%[38.3 µM]	?	-2	-5%[46.1 µM]	-28%	15
O=C(O/N=C1/CCSc2ccccc21)c1ccccc1	14%[38.3 µM]	19µM*	3	-22%[46.1 µM]	18µM*	32
O=C1c2ccccc2C(=O)N1CCc1nc2ccccc2c(=O)n1-c1ccccn1	5%[38.3 µM]	-2%	1	-13%[46.1 µM]	-3%	?
O=C1CN(C(=O)COC(=O)C2=COCCO2)c2ccccc2N1	/	12%	?	-7%[46.1 µM]	/	?
C#CCNC(=O)C1=C[C@@H](c2coc3ccccc3c2=O)C[C@@H](OCCCCO)O1	-4%	10µM*	/	-20%	/	/
SMILES	IMPase Li cell	ALDH1A1 inh	IMPase inh	NPSR antagonist	HPGD block	PNC assembly inh
C=CCn1c2ccccc2c2nnc(SCCCn3c(=O)[nH]c4ccccc43)nc21	13%	-7%	14	?	14µM*	3
N#Cc1nc(Cc2cccc3ccccc23)oc1NCc1ccc(F)cc1	9%	-4%	8	-14%[46.1 µM]	-9%	25
O=c1c(O)c(-c2cc(O)c(O)c(O)c2)oc2cc(O)cc(O)c12	10%	3.5µM*	?	-13%[46.1 µM]	7.9µM*	/
COCCCNC(=O)CCn1c(=O)c2ccccc2n(CC(=O)NCCC2=CCCCC2)c1=O	14%	?	/	13%	/	/
Cc1nc(CSc2nc3[nH]ncc3c(=O)n2-c2ccccc2)cs1	16%[38.3 µM]	13µM*	15	-14%[46.1 µM]	-8%	-18
Cc1ccc(C)c(N2CCN(C(=O)C3CCN(S(=O)(=O)c4cccc5nsnc45)CC3)CC2)c1	18%[38.3 µM]	-1%	-3	-25%[46.1 µM]	?	44
CC(C)(C)c1ccc(S(=O)(=O)N2CCN(CCC#N)CC2)cc1	27%[38.3 µM]	?	0	-13%[46.1 µM]	-15%	-23
Cc1nnc(N/N=C\c2ccc(-c3cccc(C(=O)O)c3)o2)n1N	17%	?	/	-5%	/	/
CCOC(=O)CSc1nc2ccccc2c(=O)n1Cc1ccco1	2%[38.3 µM]	?	7	-12%[46.1 µM]	-5%	-4
O=C(NC(=S)Nc1ccc(N2CCOCC2)cc1)c1ccco1	-6%	?	/	10%	22µM*	-3
COc1ccc(NC(=S)NNC(=O)c2cccs2)cc1	-4%	?	/	1%	-9%	-84*
Cc1cc(=O)n(-c2ccc3ccccc3n2)[nH]1	11%[38.3 µM]	?	0	-16%[46.1 µM]	-5%	20
Cc1ccc2[nH]c(C(=O)NN=C3CCCCC3)c(-c3ccccc3)c2c1	7%	1.4µM*	/	-5%	/	/
CC1(C)CC(=O)C(N=Nc2ccc(C(F)(F)F)cc2[N+](=O)[O-])=C(O)C1	/	3.5µM*	/	-18%	/	/
COc1ccc(NC(=O)CSc2ccccn2)cc1	5%	-4%	?	-13%[46.1 µM]	25µM*	-16
COc1ccc(NC(=O)N/C=C/c2ccco2)cc1	-7%	28µM*	/	8%	/	/
COc1ccc(S(=O)(=O)Nc2cc(C(=O)NC(C)C)ccc2N2CCOCC2)cc1	44%[38.3 µM]	0.79µM*	-2	-3%[46.1 µM]	-24%	-5
Cc1nn(CCC(=O)O)c2nc(-c3cccnc3)cc(C(F)(F)F)c12	-1%[38.3 µM]	?	-5	-26%[46.1 µM]	?	-5
Cc1ccc(C(=O)CCNc2ccc(Br)cc2)o1	-6%[38.3 µM]	11µM*	9	-16%[46.1 µM]	-10%	-23
CCOC(=O)c1c(NC(=O)COc2cccc3c2CCN(C)C3=O)sc2c1CCC2	22%	20µM*	/	-56%	?	?
Cc1cc2ccccc2c(=O)n1CC(=O)NCCC1=CCCCC1	13%	25µM*	/	-3%	/	/
COc1ccccc1OCCNC(=O)c1cc(=O)[nH]c2ccccc12	/	/	/	9%	/	/
CCCCNC(=S)N/N=C1\C(=O)c2cccc3cccc1c23	32%[38.3 µM]	13µM*	-12	-24%[46.1 µM]	-6%	21

Compound activity (PubChem)
